# Laboratory results: article PMC7862700, “An all-to-all approach to the identification of sequence-specific readers for epigenetic DNA modifications on cytosine”
# Key:
# Assay in all cases: DAPPL (digital affinity profiling via proximity ligation, sequencing); 10 mM Tris-HCl pH 7.5, 50 mM NaCl, 1 mM DTT, 4% glycerol, room temperature, 30 min; GST-TFs on glutathione beads, 16-mer random dsDNA library, 0.1% formaldehyde crosslink after washing; high values mean tight binding
# FEV = target: T1, FEV (Homo sapiens, UniProt Q99581 1-238); details: protein: recombinant; tags: N-terminal GST; dsDNA, one strand shown
# T1 sequence: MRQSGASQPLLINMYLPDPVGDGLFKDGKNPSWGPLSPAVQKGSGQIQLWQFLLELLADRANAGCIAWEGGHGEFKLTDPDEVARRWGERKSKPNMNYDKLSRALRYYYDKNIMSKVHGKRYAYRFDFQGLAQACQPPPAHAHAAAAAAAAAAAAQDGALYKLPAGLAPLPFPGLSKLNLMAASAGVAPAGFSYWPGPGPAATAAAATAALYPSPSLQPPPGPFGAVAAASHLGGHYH
# Method in brief: (§1)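 Binding signal is each hexamer's read frequency for a factor divided by its frequency in the tag-only sample. The factors were GST-fused human transcription factors from yeast, captured on glutathione beads, DNA-barcoded and pooled with that sample. Pools were incubated with 200 nmole of a random double-stranded 16-mer DNA library in Tris/NaCl/DTT/glycerol buffer at room temperature for 30 min, then washed, crosslinked with 0.1% formaldehyde, proximity-ligated with BsaI/T4 ligase (1 h, 37 °C), PCR-amplified and sequenced on an Illumina NextSeq500.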
# ETV5 = ETV5 (Homo sapiens, UniProt P41161 1-510); details: protein: recombinant; tags: N-terminal GST; dsDNA, one strand shown
# Sequence of ETV5 (P41161 whole entry): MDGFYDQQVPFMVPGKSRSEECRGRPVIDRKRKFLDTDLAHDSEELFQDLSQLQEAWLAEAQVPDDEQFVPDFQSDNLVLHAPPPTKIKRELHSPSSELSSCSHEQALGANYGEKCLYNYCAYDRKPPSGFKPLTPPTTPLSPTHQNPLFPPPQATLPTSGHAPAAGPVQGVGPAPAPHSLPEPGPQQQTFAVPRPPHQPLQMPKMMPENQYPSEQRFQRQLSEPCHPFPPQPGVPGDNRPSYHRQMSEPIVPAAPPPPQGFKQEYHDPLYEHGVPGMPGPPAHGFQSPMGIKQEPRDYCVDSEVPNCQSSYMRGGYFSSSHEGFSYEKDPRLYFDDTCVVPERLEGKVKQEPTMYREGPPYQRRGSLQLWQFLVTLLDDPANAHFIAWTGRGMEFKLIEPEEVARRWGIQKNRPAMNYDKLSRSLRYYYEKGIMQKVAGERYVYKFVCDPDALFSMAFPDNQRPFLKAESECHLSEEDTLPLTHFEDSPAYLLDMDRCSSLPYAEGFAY
# Method in brief: as §1
# HSF1 = HSF1 (Homo sapiens, UniProt Q00613 1-529); details: protein: recombinant; tags: N-terminal GST; chain copies: 3; dsDNA, one strand shown
# Sequence of HSF1 (Q00613 whole entry): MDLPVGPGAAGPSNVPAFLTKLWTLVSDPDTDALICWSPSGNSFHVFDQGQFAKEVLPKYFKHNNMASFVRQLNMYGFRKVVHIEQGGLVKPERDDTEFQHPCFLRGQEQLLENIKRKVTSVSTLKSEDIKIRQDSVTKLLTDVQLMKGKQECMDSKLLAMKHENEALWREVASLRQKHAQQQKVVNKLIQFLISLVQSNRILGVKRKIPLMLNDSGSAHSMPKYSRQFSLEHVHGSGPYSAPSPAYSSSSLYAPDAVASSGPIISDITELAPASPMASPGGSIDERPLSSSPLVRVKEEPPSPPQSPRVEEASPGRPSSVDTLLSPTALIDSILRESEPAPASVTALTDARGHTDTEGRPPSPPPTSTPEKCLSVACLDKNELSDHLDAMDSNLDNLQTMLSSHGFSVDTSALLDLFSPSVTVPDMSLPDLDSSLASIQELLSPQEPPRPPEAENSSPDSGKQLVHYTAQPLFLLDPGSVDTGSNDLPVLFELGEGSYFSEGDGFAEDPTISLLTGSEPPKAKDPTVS
# Method in brief: as §1
# SPIC = target: T2, SPIC (Homo sapiens, UniProt Q8N5J4 1-248); details: protein: recombinant; tags: N-terminal GST; dsDNA, one strand shown
# T2 sequence: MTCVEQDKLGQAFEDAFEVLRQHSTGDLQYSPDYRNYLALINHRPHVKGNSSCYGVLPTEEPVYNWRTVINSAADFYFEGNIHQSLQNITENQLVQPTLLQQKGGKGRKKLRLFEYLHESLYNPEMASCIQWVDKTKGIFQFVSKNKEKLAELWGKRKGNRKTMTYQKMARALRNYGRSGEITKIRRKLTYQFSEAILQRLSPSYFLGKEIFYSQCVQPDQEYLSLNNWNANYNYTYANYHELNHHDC
# Method in brief: as §1
# ELF4 = ELF4 (Homo sapiens, UniProt Q99607 1-663); details: protein: recombinant; tags: N-terminal GST; dsDNA, one strand shown
# Sequence of ELF4 (Q99607 whole entry): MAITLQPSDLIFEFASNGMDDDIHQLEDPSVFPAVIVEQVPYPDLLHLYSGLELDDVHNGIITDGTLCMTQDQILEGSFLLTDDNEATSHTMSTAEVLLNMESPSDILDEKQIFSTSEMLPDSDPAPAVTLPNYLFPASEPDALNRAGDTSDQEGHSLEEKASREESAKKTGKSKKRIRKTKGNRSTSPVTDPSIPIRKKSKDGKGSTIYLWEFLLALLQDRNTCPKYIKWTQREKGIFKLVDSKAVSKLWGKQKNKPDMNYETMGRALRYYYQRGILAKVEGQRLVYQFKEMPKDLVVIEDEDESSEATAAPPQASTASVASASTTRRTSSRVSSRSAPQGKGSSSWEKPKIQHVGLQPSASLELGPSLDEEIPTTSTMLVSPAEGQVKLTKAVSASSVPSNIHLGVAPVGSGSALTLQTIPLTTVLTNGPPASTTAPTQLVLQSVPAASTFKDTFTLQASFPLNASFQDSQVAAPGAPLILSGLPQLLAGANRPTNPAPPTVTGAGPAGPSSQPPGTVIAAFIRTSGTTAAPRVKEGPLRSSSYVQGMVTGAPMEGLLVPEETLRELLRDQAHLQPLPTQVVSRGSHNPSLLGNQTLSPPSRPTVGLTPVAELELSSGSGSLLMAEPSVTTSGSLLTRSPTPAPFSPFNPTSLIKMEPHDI
# Method in brief: as §1
# ELK4 = target: T3, ELK4 (Homo sapiens, UniProt P28324-2 1-405); details: protein: recombinant; tags: N-terminal GST; dsDNA, one strand shown
# T3 sequence: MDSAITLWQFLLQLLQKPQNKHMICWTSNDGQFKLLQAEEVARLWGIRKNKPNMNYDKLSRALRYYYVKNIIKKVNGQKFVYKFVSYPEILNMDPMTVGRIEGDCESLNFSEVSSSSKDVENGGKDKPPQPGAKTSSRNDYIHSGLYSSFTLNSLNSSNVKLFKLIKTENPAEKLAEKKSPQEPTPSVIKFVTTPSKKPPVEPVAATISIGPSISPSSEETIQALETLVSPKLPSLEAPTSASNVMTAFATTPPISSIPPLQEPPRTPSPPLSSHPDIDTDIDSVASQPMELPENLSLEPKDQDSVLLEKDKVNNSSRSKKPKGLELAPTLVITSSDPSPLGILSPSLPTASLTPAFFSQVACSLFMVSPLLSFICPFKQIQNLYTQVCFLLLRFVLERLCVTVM
# Method in brief: as §1
# ETV2 = target: T4, ETV2 (Homo sapiens, UniProt O00321 1-342); details: protein: recombinant; tags: N-terminal GST; dsDNA, one strand shown
# T4 sequence: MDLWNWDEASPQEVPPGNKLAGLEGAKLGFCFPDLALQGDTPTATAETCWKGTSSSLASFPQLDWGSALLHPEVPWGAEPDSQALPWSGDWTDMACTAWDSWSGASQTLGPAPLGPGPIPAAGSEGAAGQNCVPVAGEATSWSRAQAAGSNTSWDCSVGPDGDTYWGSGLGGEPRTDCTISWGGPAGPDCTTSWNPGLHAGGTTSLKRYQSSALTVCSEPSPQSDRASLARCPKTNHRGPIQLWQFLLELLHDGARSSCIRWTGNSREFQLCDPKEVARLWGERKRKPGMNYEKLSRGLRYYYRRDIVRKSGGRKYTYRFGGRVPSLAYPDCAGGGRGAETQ
# Method in brief: as §1
# ELF3 = target: T5, ELF3 (Homo sapiens, UniProt P78545 1-371); details: protein: recombinant; tags: N-terminal GST; dsDNA, one strand shown
# T5 sequence: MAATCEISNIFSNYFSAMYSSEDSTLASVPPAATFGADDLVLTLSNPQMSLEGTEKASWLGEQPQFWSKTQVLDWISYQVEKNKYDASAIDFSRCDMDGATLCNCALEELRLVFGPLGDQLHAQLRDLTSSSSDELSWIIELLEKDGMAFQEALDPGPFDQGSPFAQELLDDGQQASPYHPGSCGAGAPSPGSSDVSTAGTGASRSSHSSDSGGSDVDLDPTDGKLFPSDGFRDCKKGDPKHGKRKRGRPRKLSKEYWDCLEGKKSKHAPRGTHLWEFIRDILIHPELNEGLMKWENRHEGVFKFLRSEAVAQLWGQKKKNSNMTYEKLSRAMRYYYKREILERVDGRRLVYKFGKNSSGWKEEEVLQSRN
# Method in brief: as §1
# CRX = CRX (Homo sapiens, UniProt O43186 1-299); details: protein: recombinant; tags: N-terminal GST; dsDNA, one strand shown
# Sequence of CRX (O43186 whole entry): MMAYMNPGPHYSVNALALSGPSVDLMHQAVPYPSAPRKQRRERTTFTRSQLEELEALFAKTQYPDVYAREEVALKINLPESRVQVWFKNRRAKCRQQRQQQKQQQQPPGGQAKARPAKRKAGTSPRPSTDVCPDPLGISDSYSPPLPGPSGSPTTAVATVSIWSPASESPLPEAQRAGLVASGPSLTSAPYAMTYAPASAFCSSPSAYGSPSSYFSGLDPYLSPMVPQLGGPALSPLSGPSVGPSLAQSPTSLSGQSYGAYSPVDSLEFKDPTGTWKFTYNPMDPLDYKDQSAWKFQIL
# Method in brief: as §1
# ETV1 = ETV1 (Homo sapiens, UniProt P50549 1-477); details: protein: recombinant; tags: N-terminal GST; dsDNA, one strand shown
# Sequence of ETV1 (P50549 whole entry): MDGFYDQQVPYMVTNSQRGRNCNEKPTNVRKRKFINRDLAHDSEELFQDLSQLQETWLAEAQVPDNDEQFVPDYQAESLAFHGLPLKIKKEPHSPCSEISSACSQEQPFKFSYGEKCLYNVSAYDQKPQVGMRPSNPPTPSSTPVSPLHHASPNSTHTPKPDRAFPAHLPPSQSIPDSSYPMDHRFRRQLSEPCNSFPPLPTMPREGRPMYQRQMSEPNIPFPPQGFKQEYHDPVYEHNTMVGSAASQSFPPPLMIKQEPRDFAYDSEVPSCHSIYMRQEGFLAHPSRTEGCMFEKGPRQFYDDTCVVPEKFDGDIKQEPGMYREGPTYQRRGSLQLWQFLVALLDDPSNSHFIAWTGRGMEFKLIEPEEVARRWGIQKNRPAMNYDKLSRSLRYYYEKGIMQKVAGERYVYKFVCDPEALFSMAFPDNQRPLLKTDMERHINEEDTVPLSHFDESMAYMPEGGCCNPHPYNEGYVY
# Method in brief: as §1
# ERF = target: T6, ERF (Homo sapiens, UniProt P50548 1-548); details: protein: recombinant; tags: N-terminal GST; dsDNA, one strand shown
# T6 sequence: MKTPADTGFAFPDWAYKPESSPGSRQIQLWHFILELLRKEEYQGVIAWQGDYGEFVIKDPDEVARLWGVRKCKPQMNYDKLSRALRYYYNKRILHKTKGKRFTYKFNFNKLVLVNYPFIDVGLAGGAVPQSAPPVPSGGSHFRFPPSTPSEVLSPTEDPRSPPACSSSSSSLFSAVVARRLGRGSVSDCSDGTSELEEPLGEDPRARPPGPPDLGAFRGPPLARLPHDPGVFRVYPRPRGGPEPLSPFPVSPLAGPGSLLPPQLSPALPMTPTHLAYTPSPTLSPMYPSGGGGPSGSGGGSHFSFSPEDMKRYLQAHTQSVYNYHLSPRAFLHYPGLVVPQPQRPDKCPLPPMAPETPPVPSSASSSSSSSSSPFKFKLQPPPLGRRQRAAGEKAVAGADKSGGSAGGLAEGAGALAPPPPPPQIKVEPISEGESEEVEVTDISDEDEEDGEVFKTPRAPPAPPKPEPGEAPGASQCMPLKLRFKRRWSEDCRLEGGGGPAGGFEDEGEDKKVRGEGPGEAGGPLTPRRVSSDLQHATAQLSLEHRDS
# Method in brief: as §1
# ETV3L = target: T7, ETV3L (Homo sapiens, UniProt Q6ZN32 1-361); details: protein: recombinant; tags: N-terminal GST; dsDNA, one strand shown
# T7 sequence: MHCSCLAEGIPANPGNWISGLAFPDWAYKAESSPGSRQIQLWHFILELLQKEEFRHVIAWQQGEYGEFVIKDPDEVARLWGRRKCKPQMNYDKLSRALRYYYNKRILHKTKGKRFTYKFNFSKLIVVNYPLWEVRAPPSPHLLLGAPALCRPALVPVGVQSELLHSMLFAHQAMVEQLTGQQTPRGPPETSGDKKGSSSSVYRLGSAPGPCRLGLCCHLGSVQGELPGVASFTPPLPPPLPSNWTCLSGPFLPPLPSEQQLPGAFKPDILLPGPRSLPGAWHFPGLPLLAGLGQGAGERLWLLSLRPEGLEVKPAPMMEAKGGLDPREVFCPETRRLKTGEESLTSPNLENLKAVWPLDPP
# Method in brief: as §1
# ETS2 = target: T8, ETS2 (Homo sapiens, UniProt P15036 1-469); details: protein: recombinant; tags: N-terminal GST; dsDNA, one strand shown
# T8 sequence: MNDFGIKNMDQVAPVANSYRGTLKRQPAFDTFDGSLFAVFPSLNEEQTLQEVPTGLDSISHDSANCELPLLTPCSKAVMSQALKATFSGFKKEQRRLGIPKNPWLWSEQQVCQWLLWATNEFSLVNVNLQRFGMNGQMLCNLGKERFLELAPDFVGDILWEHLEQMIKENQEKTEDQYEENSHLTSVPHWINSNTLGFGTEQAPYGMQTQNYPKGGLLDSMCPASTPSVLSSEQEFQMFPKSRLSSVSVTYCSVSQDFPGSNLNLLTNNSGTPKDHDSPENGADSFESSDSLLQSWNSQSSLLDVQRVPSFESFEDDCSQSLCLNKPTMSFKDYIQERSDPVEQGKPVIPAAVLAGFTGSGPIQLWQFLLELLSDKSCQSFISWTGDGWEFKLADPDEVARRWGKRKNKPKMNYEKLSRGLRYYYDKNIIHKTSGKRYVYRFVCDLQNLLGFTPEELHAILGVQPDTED
# Method in brief: as §1
# SPDEF = target: T9, SPDEF (Homo sapiens, UniProt O95238 1-335); details: protein: recombinant; tags: N-terminal GST; dsDNA, one strand shown
# T9 sequence: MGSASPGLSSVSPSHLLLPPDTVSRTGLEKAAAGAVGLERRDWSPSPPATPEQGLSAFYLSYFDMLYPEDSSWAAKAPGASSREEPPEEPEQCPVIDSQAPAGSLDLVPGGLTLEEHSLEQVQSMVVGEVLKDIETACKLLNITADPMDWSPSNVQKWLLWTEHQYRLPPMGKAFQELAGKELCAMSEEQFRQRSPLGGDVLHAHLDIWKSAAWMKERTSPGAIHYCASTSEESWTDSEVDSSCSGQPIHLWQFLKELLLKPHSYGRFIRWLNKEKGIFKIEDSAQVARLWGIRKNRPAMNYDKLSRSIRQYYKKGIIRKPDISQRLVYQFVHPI
# Method in brief: as §1
# ETV7 = target: T10, ETV7 (Homo sapiens, UniProt Q9Y603 1-341); details: protein: recombinant; tags: N-terminal GST; dsDNA, one strand shown
# T10 sequence: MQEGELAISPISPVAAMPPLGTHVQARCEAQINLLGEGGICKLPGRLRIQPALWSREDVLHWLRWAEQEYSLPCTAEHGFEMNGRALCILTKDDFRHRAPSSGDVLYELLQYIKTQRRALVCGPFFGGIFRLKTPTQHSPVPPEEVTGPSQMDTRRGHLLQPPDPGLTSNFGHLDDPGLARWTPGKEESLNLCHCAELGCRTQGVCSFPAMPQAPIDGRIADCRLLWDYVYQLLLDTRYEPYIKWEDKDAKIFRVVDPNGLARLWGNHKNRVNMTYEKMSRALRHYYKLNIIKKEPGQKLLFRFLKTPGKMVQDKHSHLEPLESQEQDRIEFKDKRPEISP
# Method in brief: as §1
# ELF5 = target: T11, ELF5 (Homo sapiens, UniProt Q9UKW6-2 1-255); details: protein: recombinant; tags: N-terminal GST; dsDNA, one strand shown
# T11 sequence: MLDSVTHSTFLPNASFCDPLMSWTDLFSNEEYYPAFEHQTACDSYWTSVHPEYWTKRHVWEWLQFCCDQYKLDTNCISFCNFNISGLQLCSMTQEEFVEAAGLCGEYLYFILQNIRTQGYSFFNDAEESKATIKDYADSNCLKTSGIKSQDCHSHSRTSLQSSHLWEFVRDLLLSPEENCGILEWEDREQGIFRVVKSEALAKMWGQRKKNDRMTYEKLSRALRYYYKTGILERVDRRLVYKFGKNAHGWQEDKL
# Method in brief: as §1
# ETV3 = target: T12, ETV3 (Homo sapiens, UniProt P41162-2 1-143); details: protein: recombinant; tags: N-terminal GST; dsDNA, one strand shown
# T12 sequence: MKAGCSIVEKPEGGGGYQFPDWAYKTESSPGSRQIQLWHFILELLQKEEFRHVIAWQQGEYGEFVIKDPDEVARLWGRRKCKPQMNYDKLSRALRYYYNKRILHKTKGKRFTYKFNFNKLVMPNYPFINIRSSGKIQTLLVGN
# Method in brief: as §1
# ETV6 = ETV6 (Homo sapiens, UniProt P41212 1-452); details: protein: recombinant; tags: N-terminal GST; dsDNA, one strand shown
# Sequence of ETV6 (P41212 whole entry): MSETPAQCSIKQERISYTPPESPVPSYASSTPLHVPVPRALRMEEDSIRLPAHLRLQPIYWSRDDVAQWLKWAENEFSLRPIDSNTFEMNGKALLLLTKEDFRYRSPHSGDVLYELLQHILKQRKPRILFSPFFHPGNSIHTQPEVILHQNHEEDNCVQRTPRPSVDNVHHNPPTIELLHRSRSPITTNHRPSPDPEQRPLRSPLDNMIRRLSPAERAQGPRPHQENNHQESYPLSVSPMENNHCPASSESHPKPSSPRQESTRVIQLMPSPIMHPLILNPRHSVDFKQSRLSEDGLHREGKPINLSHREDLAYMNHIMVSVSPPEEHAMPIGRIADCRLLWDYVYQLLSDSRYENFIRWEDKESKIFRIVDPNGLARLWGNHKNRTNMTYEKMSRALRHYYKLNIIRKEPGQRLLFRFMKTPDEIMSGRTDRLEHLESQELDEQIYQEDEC
# Method in brief: as §1
sequence,measurement,setting,value
ATGTTA,binding signal,FEV,"1.13 fold enrichment (6-mer frequency, TF over GST control)"
same,binding signal,ETV5,"1.25 fold enrichment (6-mer frequency, TF over GST control)"
same,binding signal,HSF1,"1.12 fold enrichment (6-mer frequency, TF over GST control)"
same,binding signal,SPIC,"1.28 fold enrichment (6-mer frequency, TF over GST control)"
same,binding signal,ELF4,"1.33 fold enrichment (6-mer frequency, TF over GST control)"
same,binding signal,ELK4,"1.23 fold enrichment (6-mer frequency, TF over GST control)"
same,binding signal,ETV2,"1.24 fold enrichment (6-mer frequency, TF over GST control)"
same,binding signal,ELF3,"1.17 fold enrichment (6-mer frequency, TF over GST control)"
same,binding signal,CRX,"1.31 fold enrichment (6-mer frequency, TF over GST control)"
same,binding signal,ETV1,"1.3 fold enrichment (6-mer frequency, TF over GST control)"
same,binding signal,ERF,"1.21 fold enrichment (6-mer frequency, TF over GST control)"
same,binding signal,ETV3L,"1.2 fold enrichment (6-mer frequency, TF over GST control)"
same,binding signal,ETS2,"1.24 fold enrichment (6-mer frequency, TF over GST control)"
same,binding signal,SPDEF,"1.26 fold enrichment (6-mer frequency, TF over GST control)"
same,binding signal,ETV7,"1.23 fold enrichment (6-mer frequency, TF over GST control)"
same,binding signal,ELF5,"1.21 fold enrichment (6-mer frequency, TF over GST control)"
same,binding signal,ETV3,"1.23 fold enrichment (6-mer frequency, TF over GST control)"
same,binding signal,ETV6,"1.28 fold enrichment (6-mer frequency, TF over GST control)"
